Reference: PubChem BioAssay (Tox21)
Results filed as inconclusive are left out. Active and inactive are the calls of the source. Unless noted, calls come from the whole dose curve.

Legend:
[1] = Nuclear factor erythroid 2-related factor 2/antioxidant responsive element (Nrf2/ARE) small molecule agonists: qHTS cell viability counter screen in human keratinocytes (AID 1919968; active = well fitted curve in the direction sought with a large enough effect in the repeat runs; an effect the other way counts as inactive or inconclusive; note: nearly all actives have a fitted effect of over 55% in size; note: potency is the fitted concentration of half-maximal effect)
How it was run: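 HaCaT ARE reporter line, 1,500 cells/well; 5 h settle, 37 C/5% CO2; cpd in DMSO pinned; 23 h exposure; CellTiter-Fluor, 1 h; fluorescence.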

[2] = target: Gonadotropin-releasing hormone receptor (Homo sapiens) (UniProt P30968); assay: Human gonadotropin-releasing hormone receptor (GnRHR) small molecule agonists, calcium flux assay in GnRHR-HEK293 cells (AID 1920063); note: nearly all actives have a fitted effect of over 35% in size
Chain of Gonadotropin-releasing hormone receptor (Homo sapiens) (P30968 whole entry, looked up): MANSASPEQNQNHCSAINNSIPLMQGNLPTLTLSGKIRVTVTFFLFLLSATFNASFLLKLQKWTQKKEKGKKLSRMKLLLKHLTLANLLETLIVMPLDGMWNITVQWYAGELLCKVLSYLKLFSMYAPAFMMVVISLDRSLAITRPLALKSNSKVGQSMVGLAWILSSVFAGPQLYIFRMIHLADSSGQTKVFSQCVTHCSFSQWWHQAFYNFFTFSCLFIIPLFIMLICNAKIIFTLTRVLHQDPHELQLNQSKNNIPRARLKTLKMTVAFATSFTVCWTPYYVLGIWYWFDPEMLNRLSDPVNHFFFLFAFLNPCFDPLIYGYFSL
How it was run: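 GnRHR-HEK293, 1500 cells/well, 18 h 37 C/5% CO2; Ca dye 1 h 37 C; cpd pinned (DMSO), agonist mode; kinetic FL 480/540, 3 min, 1 s reads; 15 conc, n=3.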

[3] = target: KiSS-1 receptor (Homo sapiens) (UniProt Q969F8); assay: Human kisspeptin (KISS1R) small molecule agonists, calcium flux assay in KISS1R-HEK293 cells (AID 1920064; active = well fitted curve in the direction sought with a large enough effect in the repeat runs; an effect the other way counts as inactive or inconclusive)
Chain of KiSS-1 receptor (Homo sapiens) (Q969F8 whole entry, looked up): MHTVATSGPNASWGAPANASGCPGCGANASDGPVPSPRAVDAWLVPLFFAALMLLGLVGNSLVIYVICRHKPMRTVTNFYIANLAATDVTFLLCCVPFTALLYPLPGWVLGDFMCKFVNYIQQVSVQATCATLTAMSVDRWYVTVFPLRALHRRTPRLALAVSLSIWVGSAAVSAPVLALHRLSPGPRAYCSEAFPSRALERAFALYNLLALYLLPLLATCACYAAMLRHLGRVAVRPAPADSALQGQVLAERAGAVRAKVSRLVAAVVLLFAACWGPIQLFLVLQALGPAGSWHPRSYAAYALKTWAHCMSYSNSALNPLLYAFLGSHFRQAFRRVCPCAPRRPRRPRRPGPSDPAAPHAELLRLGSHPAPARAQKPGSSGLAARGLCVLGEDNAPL
How it was run: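 Stable human KISS1R HEK293 line; 18 h plating, 37 C/5% CO2; calcium dye 1 h 37 C; compound pin transfer; kinetic fluorescence Ex/Em 480/540, 3 min.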

[4] = G protein-coupled receptor (GPCR) small molecule agonists, calcium flux assay: HEK293 wild type cell line counter screen (AID 1920065)
How it was run: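 Kinetic fluorescence at Ex/Em 480/540, recorded every second over 3 min, served as the read-out after compound addition. Each compound was tested at 15 concentrations in triplicate on cells pre-loaded with calcium dye for 1 h.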

[5] = p53 small molecule agonists, cell-based qHTS assay with rat liver microsomes (AID 1963578)
How it was run: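 Metabolic activation is supplied by rat liver microsomes with NADPH (each 0.5 mg/mL final). p53RE-bla cells incubate with compound 16 h at 37 C; reporter activity is measured by LiveBLAzer fluorescence.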

[6] = p53 small molecule agonists, cell-based qHTS assay with human liver microsomes: qHTS cell viability counter screen (AID 1963579); note: nearly all actives have a fitted effect of over 45% in size; note: potency is the fitted concentration of half-maximal effect
How it was run: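 After the 460/530 nm beta-lactamase read, CellTiter-Glo was added to the same wells and luminescence measured after 30 min at room temperature, giving viability of p53RE-bla cells treated 16 h with compounds plus microsomes and NADPH.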

[7] = p53 small molecule agonists, cell-based qHTS assay with rat liver microsomes: qHTS cell viability counter screen (AID 1963580); note: nearly all actives have a fitted effect of over 45% in size; note: potency is the fitted concentration of half-maximal effect
How it was run: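 p53RE-bla HCT-116 cells were exposed 16 h at 37 C to compounds with rat liver microsomes (0.5 mg/mL) and NADPH (0.5 mg/mL). Viability was measured in the same wells as ATP content by CellTiter-Glo luminescence.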

[8] = p53 small molecule agonists, cell-based qHTS assay: qHTS cell viability counter screen (AID 1963581); note: nearly all actives have a fitted effect of over 45% in size; note: potency is the fitted concentration of half-maximal effect
How it was run: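 HCT-116 p53RE-bla cells, 4,000/well, plated 5 h before compound pin transfer; 16 h at 37 C; bla substrate 2 h RT; then CellTiter-Glo, 30 min RT, luminescence.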

[9] = p53 small molecule agonists, cell-based qHTS assay (AID 1963582; active = well fitted activation curve with a large enough effect in the signal ratio in the repeat runs, not every such curve was filed as active; the % refers to the signal ratio)
How it was run: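 Reporter line: p53RE-bla. Pre-incubation 5 h, 37 C, 5% CO2; compound (DMSO, pin tool) 16 h, 37 C; B/G FRET substrate 2 h RT; fluorescence intensity read.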

[10] = target: 5-hydroxytryptamine receptor 2A (Homo sapiens) (UniProt P28223); assay: 5-hydroxytryptamine receptor 2A (HTR2A) small molecule antagonists, cell-based qHTS assay (AID 1963586); note: nearly all actives have a fitted effect of over 45% in size
Chain of 5-hydroxytryptamine receptor 2A (Homo sapiens) (P28223 whole entry, looked up): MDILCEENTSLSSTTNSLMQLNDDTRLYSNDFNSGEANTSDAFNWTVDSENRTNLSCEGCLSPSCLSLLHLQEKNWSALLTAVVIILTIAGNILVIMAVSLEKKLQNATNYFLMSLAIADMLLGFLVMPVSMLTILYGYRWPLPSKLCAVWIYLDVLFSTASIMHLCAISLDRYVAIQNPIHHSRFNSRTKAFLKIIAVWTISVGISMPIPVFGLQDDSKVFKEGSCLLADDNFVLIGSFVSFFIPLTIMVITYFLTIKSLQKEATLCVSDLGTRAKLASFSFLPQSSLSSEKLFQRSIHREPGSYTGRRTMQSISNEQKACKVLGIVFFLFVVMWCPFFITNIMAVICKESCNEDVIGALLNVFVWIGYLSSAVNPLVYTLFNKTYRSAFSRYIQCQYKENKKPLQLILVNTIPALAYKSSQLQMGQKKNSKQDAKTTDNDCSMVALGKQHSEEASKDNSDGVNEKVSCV
How it was run: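 Antagonist-mode intracellular calcium assay: DOI (4 nM) added after 5 min compound pre-incubation at room temperature to dye-loaded HTR2A-CHO cells. Fluorescence followed for 3 min, sampled every second.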

[11] = target: 5-hydroxytryptamine receptor 2A (Homo sapiens) (UniProt P28223); assay: 5-hydroxytryptamine receptor 2A (HTR2A) small molecule agonists, cell-based qHTS assay (AID 1963587); note: nearly all actives have a fitted effect of over 30% in size
How it was run: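 CHO cells stably expressing human HTR2A, plated 18 h, loaded with calcium dye 1 h at 37 C. Agonist mode: compounds added and intracellular calcium fluorescence recorded kinetically for 2 min at 1 sec intervals.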

[12] = target: Muscarinic acetylcholine receptor M1 (Homo sapiens) (UniProt P11229); assay: Cholinergic receptor muscarinic 1 (CHRM1) small molecule antagonists, cell-based qHTS assay (AID 1963588); note: nearly all actives have a fitted effect of over 40% in size
Chain of Muscarinic acetylcholine receptor M1 (Homo sapiens) (P11229 whole entry, looked up): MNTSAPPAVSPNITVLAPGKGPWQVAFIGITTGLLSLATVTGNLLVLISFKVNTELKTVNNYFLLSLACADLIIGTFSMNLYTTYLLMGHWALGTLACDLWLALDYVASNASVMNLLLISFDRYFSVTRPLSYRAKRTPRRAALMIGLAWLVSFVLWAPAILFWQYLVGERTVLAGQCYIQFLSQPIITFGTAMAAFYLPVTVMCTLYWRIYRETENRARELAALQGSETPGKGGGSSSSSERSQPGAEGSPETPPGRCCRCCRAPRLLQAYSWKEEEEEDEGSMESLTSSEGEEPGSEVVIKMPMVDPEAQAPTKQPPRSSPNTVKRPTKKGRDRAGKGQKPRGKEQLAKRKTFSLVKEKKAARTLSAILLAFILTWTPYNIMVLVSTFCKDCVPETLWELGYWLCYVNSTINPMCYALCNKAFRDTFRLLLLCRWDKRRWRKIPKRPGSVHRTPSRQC
How it was run: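 CHRM1-CHO calcium-flux assay, antagonist mode. Cells were seeded 18 h, dye-loaded 1 h at 37 C and given compound for 5 min at RT, then acetylcholine was added at 50nM. FDSS fluorescence was read 3 min; 15 concentrations, three runs.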

[13] = target: Muscarinic acetylcholine receptor M1 (Homo sapiens) (UniProt P11229); assay: Cholinergic receptor muscarinic 1 (CHRM1) small molecule agonists, cell-based qHTS assay (AID 1963589); note: nearly all actives have a fitted effect of over 35% in size
How it was run: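 Human M1 in stable CHO line; 18 h plating, 1 h dye load 37 C; cpd added (agonist mode); Ca2+ fluorescence kinetic read, 1 s intervals; 15 conc, 3 runs.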

[14] = cAMP Responsive Elements (CRE) small molecule agonists, cell-based qHTS assay (AID 1963590)
How it was run: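 HEK 293T CRE-bla, 2,000 cells/well, 18 h preincubation 37 C/5% CO2; cpds (DMSO) pinned, 3 h; LiveBLAzer B/G FRET substrate, 2 h RT.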

[15] = cAMP Responsive Elements (CRE) small molecule antagonists, cell-based qHTS assay (AID 1963591; active = well fitted inhibition curve with a large enough effect in the signal ratio in the repeat runs, not every such curve was filed as active; the % refers to the signal ratio; note: potency is the fitted concentration of half-maximal effect)
How it was run: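 Beta-lactamase reporter read by FRET substrate (LiveBLAzer B/G) after 2 h at room temperature. CRE-bla HEK293T cells had received compound plus 0.25 uM (final) NKH477 for 3 h at 37 °C.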

[16] = target: Beta-2 adrenergic receptor (Homo sapiens) (UniProt P07550); assay: Adrenergic beta2 receptor (ADRB2) small molecule antagonists, cell-based qHTS assay (AID 1963592); note: series mostly up to about 92 µM; nearly all actives have a fitted effect of over 50% in size
Chain of Beta-2 adrenergic receptor (Homo sapiens) (P07550 whole entry, looked up): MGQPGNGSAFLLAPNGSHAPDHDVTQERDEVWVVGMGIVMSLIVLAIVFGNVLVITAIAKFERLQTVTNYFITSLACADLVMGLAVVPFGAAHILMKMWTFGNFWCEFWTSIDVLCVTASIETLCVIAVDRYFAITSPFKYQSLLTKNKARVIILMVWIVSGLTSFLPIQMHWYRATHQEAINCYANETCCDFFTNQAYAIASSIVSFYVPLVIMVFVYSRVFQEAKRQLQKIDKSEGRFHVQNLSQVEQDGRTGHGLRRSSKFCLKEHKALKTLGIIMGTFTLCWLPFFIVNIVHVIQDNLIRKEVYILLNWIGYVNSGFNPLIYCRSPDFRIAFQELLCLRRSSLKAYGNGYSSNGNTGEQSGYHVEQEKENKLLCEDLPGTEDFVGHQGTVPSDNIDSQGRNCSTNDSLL
How it was run: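 Cells (CHO, stable ADRB2 overexpression) incubated 18-20hr at 37C; compounds added from DMSO; agonist mix (1nM isoproterenol, 100uM IBMX, 25uM Ro-20-1724) added; 0.5hr RT; d2-cAMP and anti-cAMP-cryptate added; 1hr RT; 665/615 nm read.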

[17] = target: D(2) dopamine receptor (Homo sapiens) (UniProt P14416); assay: Dopamine D2 receptor (DRD2) small molecule agonists, cell-based qHTS assay (AID 1963594); note: nearly all actives have a fitted effect of over 35% in size
Chain of D(2) dopamine receptor (Homo sapiens) (P14416 whole entry, looked up): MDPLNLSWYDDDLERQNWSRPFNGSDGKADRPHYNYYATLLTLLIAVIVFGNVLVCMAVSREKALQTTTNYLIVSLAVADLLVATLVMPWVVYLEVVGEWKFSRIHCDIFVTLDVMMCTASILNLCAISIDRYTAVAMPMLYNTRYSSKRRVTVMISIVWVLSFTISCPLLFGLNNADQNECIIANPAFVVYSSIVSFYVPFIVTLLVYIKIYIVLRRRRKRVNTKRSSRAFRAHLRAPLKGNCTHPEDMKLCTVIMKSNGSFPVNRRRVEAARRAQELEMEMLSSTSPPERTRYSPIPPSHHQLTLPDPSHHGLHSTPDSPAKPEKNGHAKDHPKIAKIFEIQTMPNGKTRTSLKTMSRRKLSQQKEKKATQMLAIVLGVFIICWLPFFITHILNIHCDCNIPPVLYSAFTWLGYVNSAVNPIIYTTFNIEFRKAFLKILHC
How it was run: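 HEK293 cells stably expressing human DRD2, pre-treated with PDE inhibitor Ro20-1724 (0.1 mM final) and compound 10 min at room temperature, then stimulated with NKH477 (200nM […]) for 30 min. cAMP read by HTRF (665/620 nm).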

[18] = target: D(2) dopamine receptor (Homo sapiens) (UniProt P14416); assay: Dopamine D2 receptor (DRD2) small molecule antagonists, cell-based qHTS assay (AID 1963595; active = well fitted inhibition curve with a large enough effect in the signal ratio in the repeat runs, with a control signal flat; the % refers to the signal ratio)
How it was run: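 HEK293 cells stably expressing DRD2 were preincubated with 0.1 mM Ro20-1724, then with compound for 10 min at room temperature. Cells were stimulated with 200 nM NKH477 plus 12 nM quinpirole for 30 min, and cAMP was read by HTRF.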

[19] = p53 small molecule agonists, cell-based qHTS assay with human liver microsomes (AID 1963577);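 note: p53 response element beta-lactamase reporter cells with liver microsomes plus NADPH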
How it was run: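 Steps: plate p53RE-bla cells, incubate 5 h at 37 C; add compound in DMSO; add microsomes (0.5 mg/mL final) and NADPH (0.5 mg/mL final); incubate 16 h at 37 C; add LiveBLAzer, 2 h RT; read fluorescence.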

[20] = target: Beta-2 adrenergic receptor (Homo sapiens) (UniProt P07550); assay: Adrenergic beta2 receptor (ADRB2) small molecule agonists, cell-based qHTS assay (AID 1963593);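 note: CHO cells stably overexpressing human ADRB2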
How it was run: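 CHO cells stably over-expressing ADRB2 were plated overnight at 37C, then dosed with compounds plus a stimulation mix containing 100uM IBMX and 25uM Ro-20-1724 for 0.5hr at room temperature. cAMP was measured by HTRF competition, 1hr.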
% is set by controls: 0 for no effect and ±100 for the full control effect.

c1ccc(B(c2ccccc2)c2ccccc2)cc1
active: Potency [15] 28.5 µM
inactive: Potency [1] | Potency [2] | Potency [3] | Potency [4] | Potency [5] | Potency [6] | Potency [7] | Potency [8] | Potency [9] | Potency [10] | Potency [11] | Potency [12] | Potency [13] | Potency [14] | Potency [16] | Potency [17] | Potency [18]

NC(=O)CCCCC1CCSS1 (stereo unspecified)
inactive: Potency [1] | Potency [2] | Potency [3] | Potency [4] | Potency [19] | Potency [6] | Potency [7] | Potency [8] | Potency [10] | Potency [11] | Potency [13] | Potency [14] | Potency [15] | Potency [16] | Potency [17] | Potency [18]

CC(=O)Nc1cccc(N)c1
inactive: Potency [1] | Potency [2] | Potency [3] | Potency [4] | Potency [19] | Potency [5] | Potency [9] | Potency [10] | Potency [12] | Potency [13] | Potency [14] | Potency [15] | Potency [16] | Potency [17] | Potency [18]

Cc1cc(O)c(Cl)c(C)c1Cl
inactive: Potency [1] | Potency [2] | Potency [3] | Potency [4] | Potency [19] | Potency [6] | Potency [7] | Potency [9] | Potency [11] | Potency [12] | Potency [13] | Potency [14] | Potency [16] | Potency [20] | Potency [17] | Potency [18]

CN(C)CC/C=C1\c2ccccc2COc2ccccc21
inactive: Potency [1] | Potency [2] | Potency [3] | Potency [4] | Potency [19] | Potency [6] | Potency [7] | Potency [8] | Potency [9] | Potency [14] | Potency [15] | Potency [17] | Potency [18]

CCCCCCCCCCCCCCCCCCCl
inactive: activity change, negative = cytotoxicity [1] -0.678% [at 8.39 µM] | activity change [2] 0.0314% [at 5.22 µM, stronger effect = higher value] | activation [3] 6.45% [at 6.97 µM] | activation [4] 0.281% [at 5.23 µM] | activation [5] 2.88% [at 5.99 µM] | activity change, negative = cytotoxicity [6] 1.68% [at 5.99 µM] | activity change, negative = cytotoxicity [7] 2.02% [at 5.99 µM] | activity change, negative = cytotoxicity [8] -9.11% [at 5.99 µM] | activation [9] -3.59% [at 5.99 µM] | activity, negative = inhibition [10] -6.54% [at 5.62 µM] | activation [11] -0.0042% [at 7.02 µM] | activity, negative = inhibition [12] 10% [at 5.58 µM] | activation [14] 0.946% [at 8.39 µM] | activity change, negative = inhibition [15] -6.83% [at 8.39 µM] | activity change, negative = inhibition [16] 8.82% [at 8.39 µM] | activation [17] 0.784% [at 8.39 µM] | activity change, negative = inhibition [18] 3.22% [at 8.38 µM]

CO[C@@H]1[C@@H](OC)[C@H](C)[C@@](O)(CC(=O)O)O[C@H]1[C@H](C)[C@H]1O[C@@]2(CC[C@@](C)([C@H]3CC[C@@](C)([C@@H]4O[C@@H]([C@H]5O[C@](C)(O)[C@H](C)C[C@@H]5C)C[C@@H]4OC4C[C@H](OC)[C@@H](OC)[C@H](C)O4)O3)O2)C[C@H](O)[C@H]1C (stereo partly specified)
active: Potency [1] 0.237 µM
inactive: Potency [2] | Potency [3] | Potency [4] | Potency [19] | Potency [5] | Potency [7] | Potency [14] | Potency [16] | Potency [20] | Potency [17] | Potency [18]

CCc1cc(SCc2sc(-c3ccc(C(F)(F)F)cc3)nc2CN2CCN(c3ccc(OC)cc3)CC2)ccc1OCC(=O)O
inactive: Potency [2] | Potency [3] | Potency [4] | Potency [19] | Potency [13] | Potency [17]
active: Potency [1] 54.5 µM | Potency [6] 36.3 µM | Potency [7] 32.4 µM | Potency [8] 12.9 µM

CCCCCC
inactive: Potency [1] | Potency [2] | Potency [3] | Potency [4] | Potency [19] | Potency [6] | Potency [7] | Potency [8] | Potency [9] | Potency [10] | Potency [11] | Potency [12] | Potency [13] | Potency [14] | Potency [15] | Potency [16] | Potency [20] | Potency [17] | Potency [18]

CC(C)(C)c1ccc(C(=O)CCCN2CCC(OC(c3ccccc3)c3ccccc3)CC2)cc1
inactive: Potency [2] | Potency [3] | Potency [4] | Potency [19] | Potency [6] | Potency [7] | Potency [16] | Potency [18]
active: Potency [1] 6.68 µM | Potency [8] 11.2 µM

CCCC(=O)OC
inactive: Potency [1] | Potency [2] | Potency [3] | Potency [4] | Potency [19] | Potency [6] | Potency [7] | Potency [8] | Potency [9] | Potency [10] | Potency [11] | Potency [12] | Potency [14] | Potency [15] | Potency [16] | Potency [17] | Potency [18]

CC(Oc1c(Cl)cccc1Cl)C1=NCCN1 (stereo unspecified)
inactive: Potency [1] | Potency [2] | Potency [3] | Potency [4] | Potency [19] | Potency [6] | Potency [7] | Potency [8] | Potency [9] | Potency [10] | Potency [13] | Potency [14] | Potency [15] | Potency [16] | Potency [17] | Potency [18]

Cc1ccc(Cl)cc1N
inactive: Potency [1] | Potency [2] | Potency [3] | Potency [4] | Potency [19] | Potency [6] | Potency [7] | Potency [8] | Potency [9] | Potency [10] | Potency [11] | Potency [12] | Potency [14] | Potency [15] | Potency [16] | Potency [17] | Potency [18]

OCCOCC#CCOCCO
inactive: Potency [1] | Potency [2] | Potency [3] | Potency [4] | Potency [19] | Potency [5] | Potency [8] | Potency [10] | Potency [11] | Potency [12] | Potency [13] | Potency [14] | Potency [16] | Potency [17] | Potency [18]
